Several values for one entry are separate records, joined by “and”; a condition that tells them apart may be missing. Equal values may be shown once. Screen size: about 16,000 compounds; about 5,800 (36%) were called active. About 23% were inconclusive and are not listed. Calls follow the shape of the dose curve; as a rule, active = well fitted curve in the direction sought with a large enough effect; inconclusive = small, poorly fitted or top-dose-only effect, or effect the other way; inactive = no such curve, though single readings can be large or run the other way. This is one part of the list. The source holds several records for some structures; these can differ, active in one and inactive in another.
% is scaled to controls: 0 for no effect and ±100 for the full control effect.

The target in this test is Cytochrome P450 2C19 (Homo sapiens) (UniProt P33261). The experiment in a line: Cytochrome panel assay with activity outcomes. The following applies: recombinant CYP, pro-luciferin dealkylation, luminescence, p450-cyp2c19; series mostly up to 57.1 µM; activity, negative = inhibition: at the top concentration.
Sequence of Cytochrome P450 2C19 (Homo sapiens) (P33261 whole entry, looked up): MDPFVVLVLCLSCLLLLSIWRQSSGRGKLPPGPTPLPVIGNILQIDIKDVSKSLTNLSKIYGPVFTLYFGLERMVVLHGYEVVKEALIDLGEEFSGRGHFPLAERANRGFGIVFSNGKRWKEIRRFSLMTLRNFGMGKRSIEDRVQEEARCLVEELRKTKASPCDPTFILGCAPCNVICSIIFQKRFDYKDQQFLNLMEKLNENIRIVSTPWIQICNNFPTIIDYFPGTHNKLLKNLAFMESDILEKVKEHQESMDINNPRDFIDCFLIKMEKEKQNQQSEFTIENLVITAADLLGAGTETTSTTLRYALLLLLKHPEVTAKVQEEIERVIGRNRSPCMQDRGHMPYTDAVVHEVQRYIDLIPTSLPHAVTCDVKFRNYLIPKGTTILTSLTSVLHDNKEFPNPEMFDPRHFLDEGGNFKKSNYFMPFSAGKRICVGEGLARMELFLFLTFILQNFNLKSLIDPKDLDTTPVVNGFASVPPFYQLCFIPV
Regarding `CC(C)(CO)N1CCN(C(=S)Nc2ccccc2)CC1`, the activity, negative = inhibition is 4.38% [at 11.4 µM] (inactive).
Usually AC50 stands for the midpoint of the concentration-response curve, whichever way the signal moves. On to `COc1cccc(C2C3=C(CC(C)(C)CC3=O)OC(N)=C2[N+](=O)[O-])c1` (stereo not given), for which the AC50 was 8.91 µM (active).
In the case of `C=C[C@]1(C)C[C@H](OC(=O)CO)[C@]2(C)C3C(=O)CC[C@]3(CC[C@H]2C)[C@H](C)[C@H]1O` (stereo not given in full), the activity, negative = inhibition was -15.4% [at 11.4 µM] (inactive).
Same read-out and setting: then `CNC(=O)c1sc(-c2cccnc2)nc1C`, with -9.33% (inactive); and `Cn1c(=S)c2[nH]c(SCCN3C(=O)c4ccccc4C3=O)nc2n(C)c1=O`, with 17.2% [at 11.4 µM] (inactive).
In the case of `Cc1cc(N2CCOCC2)nc(SCc2ccc(Cl)cc2Cl)n1`, the AC50 was 2.24 µM (active).
For the molecule `Cc1ccc(C(=O)NNC(=O)CSc2nnc(-c3ccncc3)n2-c2ccc(C)cc2)cc1`, the AC50 was 5.62 µM (active).
Same read-out and setting: then `CCNc1ncc2nc(-c3ccccc3)c(=O)n(CCc3ccccc3)c2n1`, with 1 µM (active).
With `CCCC[C@@H]1C[C@H]1C(NC(=O)c1ccccc1)c1ccccc1C(F)(F)F` (stereo not given in full), the AC50 is 0.501 µM (active).
As to `CO[C@@H]1COC(=O)[C@H]2CCCN2C(=O)[C@@H](C)COC(=O)[C@H](COCc2ccccc2)NC(=O)C/C=C\[C@H]1C`, the “activity, negative = inhibition” value is 12.9% [at 11.4 µM] (inactive).
For the molecule `O=C1CS/C(=C\[N+](=O)[O-])N1c1ccc(OC(F)(F)F)cc1`, the AC50 is 3.98 µM (active).
`CCOC(=O)c1sc(NC(=O)CSc2n[nH]c(-c3ccc(Cl)cc3Cl)n2)c(C#N)c1C`: the AC50 was 2.24 µM (active).
For `c1ccc2nc(-c3ccncc3)ccc2c1`, the AC50 was 3.55 µM (active).
The same measure, in the same setting: then `CCC(=O)OCc1c(C(F)(F)F)nn(C)c1Sc1ccc(F)cc1`, with 1.41 µM (active).
As to `CCOc1cc(/C=C2/NC(=O)N(CC(=O)Nc3cccc(C)c3)C2=O)ccc1OC`, the “activity, negative = inhibition” value was 27.2% (inactive).
On to `CN(/C=C/C(=O)C(F)(F)F)Cc1ccccc1`, for which the AC50 was 8.91 µM (active).
In the case of `CC12CCC(C(=O)O)(C/C1=N\O)C2(C)C` (stereo not given), the “activity, negative = inhibition” value is -19.9% (inactive).
With `CCn1c2ccccc2c2cc(NC(=O)C(C)Oc3ccc(OC)cc3)ccc21` (stereo not given), the AC50 was 0.398 µM (active).
On to `CCCCCCOC(=O)C(C#N)c1nc2ccccc2nc1N1CCN(CC)CC1` (stereo not given), for which the AC50 was 8.91 µM (active).
Still for that read-out and setting: then `COc1ccc(C(=O)Nc2ccc(OCC(F)(F)C(F)F)c(C(F)(F)F)c2)cc1OC`, with 14.1 µM (active).
Regarding `N[C@@H](Cc1nn[nH]n1)C(=O)O`, the activity, negative = inhibition is -17.6% [at 11.4 µM] (inactive).
`Cc1ccc(C(=O)N2CCN(c3ccc(C(F)(F)F)cn3)CC2)cc1`: the AC50 is 25.1 µM (active).
With `c1c[nH]c(CN2CCN(Cc3ncc[nH]3)CC2)n1`, the “activity, negative = inhibition” value is -25.8% [at 11.4 µM] (inactive).
With `CCOc1ccc(-c2nnc(-c3ccncc3)o2)cc1`, the half-maximal activity concentration (AC50) was 0.112 µM (active).
For `CS(=O)(=O)N1CCC2(CCN(C(c3ccccc3)c3ccccc3)CC2)CC1`, the “activity, negative = inhibition” value is -10.5% (inactive).
In the case of `C[C@@H](C(=O)O)c1ccc(C(=O)c2ccccc2)s1`, the AC50 is 3.98 µM (active).
As to `CC(C)c1ccc(-c2nnn(CCC(=O)O)n2)cc1`, the “activity, negative = inhibition” value is -25.8% (inactive).
`CO[C@H]1COC(=O)[C@@H](C)COC(=O)[C@@H](COCc2ccccc2)NC(=O)C/C=C\[C@H]1C`: the activity, negative = inhibition was 37.5% [at 11.4 µM] (inactive).
`COc1ncc2nc(-c3cccs3)c(=O)n(CCC#N)c2n1`: the “activity, negative = inhibition” value is -1.19% (inactive).
Same read-out and setting: for `COc1cc(CN2CCCCC2)cc2cc(C(=O)O)c(=O)oc12` the value was 21% [at 11.4 µM] (inactive); for `COc1ccccc1CN1CC[C@@]2(CCCN(C(=O)c3ccco3)C2)C1`, -12.6% (inactive).
In the case of `Cc1cccc(C)c1NC(=O)C[N+](C)(C)C`, the AC50 result was “inactive and 15.8 µM (active)”.
Take `CCC1CCCCN1CCn1c(=S)[nH]c2cc(OC)c(OC)cc2c1=O` (stereo not given): the “activity, negative = inhibition” value is 2.9% (inactive).
Regarding `CC(C)c1ccc(N2C(=O)CC(Sc3nc4ccccc4o3)C2=O)cc1` (stereo not given), the AC50 was 1.78 µM (active).
For `CC(C)CNC(=O)c1ccc(COc2ccc(Cl)cc2Cl)o1`, the AC50 was 10 µM (active).
For `O=C(Oc1ccc2ccccc2c1Br)N1CCCCCC1`, the AC50 was 1.78 µM (active).
Same read-out and setting: then `COc1cccc(-c2cc(=O)c3ccccc3o2)c1N`, with 6.31 µM (active).
`CCCCN1C(=O)NC(NC(=O)c2ccco2)(C(F)(F)F)C1=O` (stereo not given): the AC50 was 8.91 µM (active).
As for `O=S(=O)(O)c1cc(O)c2c(O)c(N=Nc3cccc4ccccc34)c(S(=O)(=O)O)cc2c1`, the “activity, negative = inhibition” value was -44.3% [at 11.4 µM] (inactive).
For the molecule `CCc1ccc(C(=O)CN(C#N)c2nc(C)cc(C)n2)cc1`, the AC50 is 10 µM (active).
Regarding `O=C(N[C@@H](c1ccccc1)[C@@H]1C[C@H]1C(=O)O)OCc1ccccc1`, the “activity, negative = inhibition” value was -33% (inactive).
On the same count and under the same terms, then `O=C1NC(O)=NC1(c1ccccc1)c1ccccc1`, with -20.5% (inactive).
Regarding `c1ccc(C2=NN[C@@H]3c4ccccc4-c4ccccc4N3C2)cc1`, the “activity, negative = inhibition” value was -22.1% [at 11.4 µM] (inactive).
With `CN(C)c1ncc2ncc(=O)n(C3CC3)c2n1`, the “activity, negative = inhibition” value was -21.5% (inactive).
On the same count and under the same terms, for `CC(C)NC[C@@H](O)COc1ccccc1-n1cccc1` the value was -27.9% (inactive).
The same measure, in the same setting: for `C=C1CC[C@H](O)C/C1=C/C=C1\CCC[C@]2(C)[C@H]1CC[C@H]2[C@@H](C)/C=C\[C@@H](C)C(C)C` the value was -40.4% [at 25.6 µM] (inactive).
On the same count and under the same terms, then `C[N+]1(C)CCc2cc(O)c(O)cc2[C@H]1Cc1ccc(O)c(O)c1`, with 26.9% [at 11.4 µM] (inactive).
Take `Cc1noc(C)c1-c1cncnc1NC1CC1`: the “activity, negative = inhibition” value is -20.9% (inactive).
`O=C(c1ccco1)N1CCC[C@@]2(CCN(c3ccncc3)C2)C1`: the “activity, negative = inhibition” value was -25.6% (inactive).
On the same count and under the same terms, for `CC(C)CN1CCC2(CC1)CCN(C(=O)c1cc(C(F)(F)F)cc(C(F)(F)F)c1)CC2` the value was 14.1% (inactive).
As to `CC(=O)OC[C@H]1O[C@@H](O/N=C(\C)CCN2CCCc3nc(C)c(C)cc32)[C@H](OC(C)=O)[C@@H](OC(C)=O)[C@H]1OC(C)=O`, the “activity, negative = inhibition” value was -24.1% [at 11.4 µM] (inactive).
On the same count and under the same terms, for `C=C(CC)C(=O)c1ccc(OCC(=O)O)c(Cl)c1Cl` the value was -9.62% [at 25.6 µM] (inactive); for `O=C(O)c1cccc(OCCO)c1`, 13.7% [at 11.4 µM] (inactive).
Consider `C=CCNC(=O)c1csc(-c2ccccc2)n1`, for which the AC50 is 10 µM (active).
Still for that read-out and setting: then `COc1cccc(-c2nc(NCc3cccs3)c3ccccc3n2)c1`, with 3.16 µM (active); and `COc1ccc(CNc2nc3ccccc3n2Cc2ccccc2)cc1OC`, with 7.94 µM (active).
On the same count and under the same terms, then `COc1ccc(OCc2nnc(SCC(=O)N3c4ccccc4Sc4ccc(Cl)cc43)o2)cc1`, with 6.31 µM (active).
Consider `CC(C)(C)NC(=O)CN(Cc1cccs1)C(=O)CCC(=O)Nc1nccs1`, for which the AC50 was 7.94 µM (active).
On to `O=C(CSc1nc2ccccc2o1)Nc1ccccc1N1CCCCCC1`, for which the AC50 was 15.8 µM (active).
As for `COc1cc2c(cc1OC)C(C(=O)Nc1ccccn1)C(c1cccnc1)N(C)C2=O` (stereo not given), the “activity, negative = inhibition” value is -28.9% (inactive).
The same measure, in the same setting: for `O=S(=O)(c1ccccc1)N1CCC2(CC1)CN(C(c1ccccc1)c1ccccc1)C2` the value was -6.26% (inactive).
`CN(C)c1ccc(-c2nc(-n3ccnc3)c3ccccc3n2)cc1`: the AC50 is 2.51 µM (active).
On the same count and under the same terms, then `O=C(NCC1CCCO1)c1cc(-c2ccc(Cl)cc2Cl)on1` (stereo not given), with 15.8 µM (active).
With `CC(C)CO/N=C1/C[C@@H](O)[C@@H](O)[C@@H]2[C@@H]3C(=O)N(Cc4ccc5c(c4)OCO5)C(=O)[C@H]3CC[C@H]12`, the AC50 was 3.98 µM (active).
The same measure, in the same setting: then `CCOc1ccc(N2C(=O)CS/C2=N/NC(=O)COc2ccc3ccccc3c2)cc1`, with 15.8 µM (active).
Regarding `O=C(Oc1ccc(C(=S)N2CCOCC2)cc1Br)c1cc(Cl)ccc1Cl`, the “activity, negative = inhibition” value was -6.53% (inactive).
`CCCCC(=O)Nc1ccc(C)c(O)c1`: the AC50 is 15.8 µM (active).
On the same count and under the same terms, then `Clc1ccc(CN2CCCN(Cc3ccc(Cl)cc3)C2c2cc3ccccc3c3ccccc23)cc1`, with 0.794 µM (active).
Turning to `N[C@H](C(=O)O)c1cccc(O)c1`, the AC50 result was “inactive”.
Still for that read-out and setting: then `CN(c1ccccc1)c1nc(-n2ccnc2)nc(-n2ccnc2)n1`, with 1.78 µM (active).
With `COc1cc2c(cc1OC)C(C(=O)N1CCN(c3ccccn3)CC1)C(c1cccs1)N(C)C2=O` (stereo not given), the “activity, negative = inhibition” value is -24.5% (inactive).
Take `Cc1ccc(C)c(NC(=O)NCc2ccc(Cl)cc2)c1`: the AC50 was 1.58 µM (active).
Regarding `CN1CCN(CCCN2c3ccccc3Sc3ccc(S(=O)(=O)N(C)C)cc32)CC1`, the activity, negative = inhibition is 2.33% [at 25.6 µM] (inactive).
The same measure, in the same setting: then `O=C1[C@H]2O[C@@H]2[C@@H](O)[C@H]2[C@H]1CCn1c(=O)n(Cc3cc4c(cc3Cl)OCO4)c(=O)n12`, with 14.6% [at 11.4 µM] (inactive); and `O=C1NC(c2ccccc2)=NC1(NS(=O)(=O)c1ccccc1)C(F)(F)F` (stereo not given), with 9.27% (inactive).
For the molecule `CC(C)NC(=O)COC(=O)c1cc(=O)[nH]c2ccccc12`, the “activity, negative = inhibition” value was 2.4% (inactive).
On to `CC(C)(C)N1C(=O)[C@H]2[C@H]3[C@H](O)[C@H](O)C/C(=N/NC(=O)OCc4ccccc4)[C@@H]3CC[C@@H]2C1=O`, for which the activity, negative = inhibition was 6.74% [at 11.4 µM] (inactive).
For the molecule `Cc1cc(OC(=O)c2ccccc2Cl)cc(=O)n1C`, the “activity, negative = inhibition” value was -13.3% (inactive).
Still for that read-out and setting: for `COc1ncc2nc(-c3ccc(F)cc3)c(=O)n(C)c2n1` the value was -5.58% (inactive); for `O=c1[nH]c(=O)n(Cc2ccco2)c2c1C(C(F)(F)F)(C(F)(F)F)N=C(CCC1CCCCC1)N2`, -14.8% (inactive).
The same measure, in the same setting: for `CN(C)Cc1ccccc1-c1nc(N2CCOCC2)c2ccccc2n1` the value was 30.7% (inactive).
In the case of `CC(C)=C[C@H]1[C@@H](C(=O)Oc2ccccc2C(C)C)C1(C)C`, the AC50 is 1.26 µM (active).
The same measure, in the same setting: for `Clc1ccc(/C=N/Nc2nnc(-c3ncc[nH]3)c3ccccc23)cc1` the value was 11.2 µM (active).
As to `COc1ccc(CCCC(=O)NC2CCCCC2)cc1`, the AC50 is 3.16 µM (active).
On the same count and under the same terms, then `COc1ccc2c(c1)c(=O)oc1c(C)c(OCC(=O)N3CCc4ccccc4C3)ccc12`, with 0.398 µM (active); and `O=S(=O)(c1ccc(F)cc1)N1CC2CCCN2c2ccc(C(F)(F)F)cc21` (stereo not given), with 2.24 µM (active).
For `FC(F)(F)c1ccccc1-c1cc(NCc2cccnc2)ncn1`, the AC50 was 10 µM (active).
As for `O=C(O)[C@@H](S)[C@H](S)C(=O)O`, the activity, negative = inhibition is -39.9% [at 11.4 µM] (inactive).
The same measure, in the same setting: for `NCCSC[C@H](N)C(=O)O` the value was -6.06% [at 11.4 µM] (inactive).
Turning to `C[C@@H]1/C=C\CC(=O)OC[C@H]2O[C@@H](C=C[C@@H]2O)[C@H](C)/C=C\CC(=O)OC[C@H]2O[C@H]1C=C[C@@H]2O`, the “activity, negative = inhibition” value is -20.1% [at 11.4 µM] (inactive).
Same read-out and setting: for `COC(=O)CCCC(=O)O` the value was 37.5% [at 11.4 µM] (inactive); for `COc1cccc(/C(O)=C2/C(=O)C(=O)N(c3ccccn3)C2c2ccc(OC)c(OC)c2)c1` (stereo not given), 1.45% (inactive).
With `CCCn1nnnc1-c1cc(Cl)cc(Cl)c1`, the “activity, negative = inhibition” value is -63.7% (inactive).
In the case of `COc1ccc(-n2c(=O)c(CCc3ccccc3)nc3cnc(N4CCN(C)CC4)nc32)cc1`, the AC50 result was “inactive”.
Consider `CCOC(=O)C1=C(C)NC(=O)N[C@@H]1c1coc2cc(C)cc(C)c2c1=O`, for which the activity, negative = inhibition is -27.2% [at 11.4 µM] (inactive).

(Values after PubChem BioAssay AID1851 (National Center for Advancing Translational Sciences (NCATS), 2009).)
